Source: PubChem BioAssay (National Center for Advancing Translational Sciences (NCATS))
Most compounds without a hit are left out; they make up all but 2.9% or so of the library.
EPAC1 ag val = Validation qHTS for agonist of cAMP-regulated guanine nucleotide exchange factor 3 (EPAC1); Rap guanine nucleotide exchange factor 3 (Homo sapiens), O95398; 1% of 16,000 active; AID 1645883, 2021; EPAC1 Rap1b BODIPY-GDP exchange, fluorescence; Potency, µM, for the others: max response, positive = active, most hits filed as activators; also: nearly all actives have a fitted effect of over 70% in size
Target sequence (O95398 whole entry, looked up): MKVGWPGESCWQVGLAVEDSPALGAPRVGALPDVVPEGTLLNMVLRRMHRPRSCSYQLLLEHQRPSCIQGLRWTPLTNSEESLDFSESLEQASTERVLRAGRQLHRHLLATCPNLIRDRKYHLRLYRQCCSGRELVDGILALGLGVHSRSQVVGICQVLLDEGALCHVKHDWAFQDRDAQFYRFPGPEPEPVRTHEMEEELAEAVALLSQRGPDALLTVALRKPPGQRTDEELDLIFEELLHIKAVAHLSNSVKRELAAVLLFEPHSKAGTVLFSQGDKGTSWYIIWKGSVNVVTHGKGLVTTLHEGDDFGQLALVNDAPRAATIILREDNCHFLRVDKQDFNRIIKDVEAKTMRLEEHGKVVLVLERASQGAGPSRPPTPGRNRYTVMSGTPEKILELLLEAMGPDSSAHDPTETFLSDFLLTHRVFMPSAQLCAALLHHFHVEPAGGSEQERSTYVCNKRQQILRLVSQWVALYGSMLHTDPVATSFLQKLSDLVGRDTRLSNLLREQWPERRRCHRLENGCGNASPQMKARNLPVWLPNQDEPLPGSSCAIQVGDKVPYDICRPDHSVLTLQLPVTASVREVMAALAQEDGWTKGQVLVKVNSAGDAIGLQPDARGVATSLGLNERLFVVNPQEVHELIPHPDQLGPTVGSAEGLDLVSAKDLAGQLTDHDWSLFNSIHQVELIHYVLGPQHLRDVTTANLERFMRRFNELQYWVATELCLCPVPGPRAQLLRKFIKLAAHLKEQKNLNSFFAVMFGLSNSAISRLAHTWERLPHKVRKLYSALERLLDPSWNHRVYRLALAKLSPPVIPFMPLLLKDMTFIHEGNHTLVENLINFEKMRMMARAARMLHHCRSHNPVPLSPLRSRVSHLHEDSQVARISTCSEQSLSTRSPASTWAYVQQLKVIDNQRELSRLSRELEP
EPAC2 ant val = Validation qHTS for antagonist of cAMP-regulated guanine nucleotide exchange factor 4 (EPAC2); 1.7% of 16,000 active; Potency, µM (highest dose often 112 µM), without a hit: top-dose activity, negative = inhibition, hits mostly inhibitors; EPAC2 Rap1B BODIPY-GDP exchange, fluorescence;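 also: 100% = activation by cAMP agonist control; nearly all actives have a fitted effect of over 40% in size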
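Fluorescent exchange read-out: 100 nM EPAC2 with 250 nM RAP1B–BODIPY-GDP and 50 uM GDP; BODIPY-GDP release lowers fluorescence. Read at 480/540 nm every 5 min for 30 min at room temperature; normalized to 6.5 mM cAMP.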
An asterisk follows results filed as active; ? = inconclusive; ! = not active in a repeat; [ ] = remark or other dose. Calls follow the shape of the dose curve; as a rule, active = well fitted curve in the direction sought with a large enough effect; inconclusive = small, poorly fitted or top-dose-only effect, or another doubt; inactive = no such curve, though single readings can be large; an effect the other way counts as inactive or inconclusive. Unless noted, % is scaled to controls: 0 for no effect and ±100 for the full control effect; potency is read from the fitted curve at half-maximal effect.

SMILES	EPAC1 ag val	EPAC2 ant val
CC(C)[C@H]1COCCS(=O)(=O)N1Cc1ccc(Cl)cc1	-49%	?
COc1cccc(Nc2ncc3nc(-c4ccc(F)cc4)c(=O)n(C)c3n2)c1	-72%	-5%
N[C@H](C(=O)O)[C@@H]1CC(Cl)=NO1	?	33%
O=c1c(-c2cccs2)nc2cnc(N3CCOCC3)nc2n1Cc1cccs1	10%	6%
CC(C)C[C@H](CO)N(Cc1ccccc1)S(=O)(=O)N(Cc1ccccc1)[C@@H](CO)CC(C)C	-74%	?
CC(C)=CCc1c(O)cc2occ(-c3ccc4c(c3)OCO4)c(=O)c2c1O	?	-25%
CCNc1ncc2nc(-c3cccs3)c(=O)n(C[C@H]3CCCO3)c2n1	-11%	3%
CCn1ccnc1CC1COc2ccccc2O1 (centres undefined)	-4%	35µM*!
CO[C@H]1C=CO[C@@]2(C)Oc3c(C)c(O)c4c(O)c(c(/C=N/N5CCN(C6CCCC6)CC5)c(O)c4c3C2=O)NC(=O)/C(C)=C\C=C[C@H](C)[C@H](O)[C@@H](C)[C@@H](O)[C@@H](C)[C@H](OC(C)=O)[C@@H]1C	-94%	?
O=c1c(-c2cccs2)nc2cnc(Oc3ccccc3)nc2n1C1CC1	-22%	-22%
CCOC(=O)/C=C/c1ccc2oc3ccccc3c(=O)c2c1	-1%	-15%
COc1cccc(C(=O)N(Cc2cc3ccc(C)cc3nc2N(C)C)C2CC2)c1OC	-2%	14µM*
COc1cc(C)c(C(=O)Oc2cc(C)c(C(=O)O)c(O)c2C)c(OC)c1C	-128%	50µM*
CCCCCCCCCc1ccc(OCCOCCO)cc1	-116%	?
COc1ccc(/C=C/C(=O)c2cc(O)ccc2O)cc1	9%	?
COc1ccc2c(c1)[C@@]1(C)CCC[C@](C)(CO)C1CC2 (some centres undefined)	-14%	45µM*
O=C(c1cccc(F)c1)N1CCC2(CC1)CCN(c1cccc(-c3ccccc3)c1)CC2	-6%	-17%
CC1(C)Oc2ccc3ccc(=O)oc3c2CC1=O	-33%	13%
COC(=O)C1=C(C)NC(C)=C(C(=O)OCCSc2ccccc2)[C@@H]1C	17%	?
CC1(COc2ccc(C[C@H]3SC(=O)NC3=O)cc2)CCCCC1	-14%	?
COc1ccc(C(=O)c2ccccc2O)c(O)c1	-4%	45µM*!
CC[C@@H](C)[C@H](N)C(=O)O	-24%	7%
CCOC(=O)C[C@H]1c2ccccc2S(=O)(=O)N1Cc1cccc(C(F)(F)F)c1	-8%	56µM*
O=C(CCn1cncn1)NCC1Cc2cc(-c3ccsc3)cc(Cl)c2O1 (centres undefined)	?	-24%
COC(=O)c1c(C)cc(OC)cc1O	-32%	?
SMILES	EPAC1 ag val	EPAC2 ant val
COc1ccc(/C=C/C(=O)c2ccc(O)cc2O)cc1	17%	-18%
O=C(NOCC1CC1)c1ccc(F)c(F)c1Nc1ccc(I)cc1Cl	?	-15%
C=CS(=O)(=O)N(Cc1ccccc1)[C@H](CO)CC(C)C	-51%	79µM*
CC(C)(C)c1ccc(CN2CCN(C(c3ccccc3)c3ccc(Cl)cc3)CC2)cc1 (centres undefined)	4%	-20%
CCCCCCCCCCCCCCCC[N+](C)(C)CC	-65%	56µM*
CN(C)c1ncc2nc(-c3ccc(F)cc3)c(=O)n(-c3ccccc3)c2n1	100µM*	-11%
COCC(=O)N1CCC2(CCCN(C(=O)Nc3cccc(C#N)c3)C2)CC1	-33%	-21%
Cc1cnc(SCc2ccccn2)nc1C1CCCN(C(=O)c2noc3c2CCCC3)C1 (centres undefined)	-11%	?
CCCC[C@@]1(C2CCCC2)Cc2cc(OCC(=O)O)c(Cl)c(Cl)c2C1=O	-6%	14µM*
COC(=O)Nc1nc2ccc(C(=O)c3cccs3)cc2[nH]1	-3%	79µM*!
Cc1ccc(C(=O)Nc2cccc(-c3nc(CNC(=O)c4cccc(C)c4C)c(C)o3)c2)s1	-13%	6%
O=C(Nc1ccc(S(=O)(=O)N2CCOCC2)cc1)c1cc(Cl)ccc1NS(=O)(=O)c1ccc(Cl)s1	-2%	?
c1ccc(CCNc2nc(-c3ccccc3)cs2)cc1	100µM*	-14%
C=CC(C1=CC(=O)C(OC)=CC1=O)c1ccccc1 (centres undefined)	18%	35µM*
COC(=O)C1=C(C)NC(C)=C([N+](=O)[O-])C1c1ccccc1C(F)(F)F (centres undefined)	2%	40µM*!
CN=C(N)NC(=O)Nc1c(C)cccc1C	2%	16%
COc1cccc(-c2nc3cc(SC)ccc3cc2CN(C(=O)c2sccc2C)C2CC2)c1	?	40µM*
Oc1ccc(/C=C\c2cc(O)cc(O)c2)cc1	-17%	28µM*
O=c1c(CCc2ccccc2)nc2cnc(N3CCOCC3)nc2n1Cc1cccs1	-1%	0%
CC(C)C(NC(=O)c1ccoc1)c1nnc2n1CCN(Cc1ccc3c(c1)Cc1ccccc1-3)CC2 (centres undefined)	22%	?
O=C(CO)[C@@H](O)[C@H](O)[C@H](O)CO	-71%	9%
CC[C@H]1OC(=O)[C@H](C)[C@@H](O[C@H]2C[C@@](C)(OC)[C@@H](O)[C@H](C)O2)[C@H](C)[C@@H](O[C@@H]2O[C@H](C)C[C@H](N(C)C)[C@H]2O)[C@](C)(O)C[C@@H](C)/C(=N\OCOCCOC)[C@H](C)[C@@H](O)[C@]1(C)O	-27%	17%[56.6 µM]
O=S1(=O)CCO[C@H]2Cc3ccccc3[C@H]2N1Cc1cccc(C(F)(F)F)c1	-84%	28µM*
C[N+]1(C)[C@@H]2CC(OC(=O)[C@H](CO)c3ccccc3)C[C@H]1[C@H]1O[C@@H]12 (some centres undefined)	1%	-40%
